The campaign covered roughly 1,800 compounds. About 1,400 (78%) were called active. Another 2% or so got no clear call; they are omitted.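 The calls were made as follows: active = fitted curve crossing a set activation limit at or below the highest valid dose tested; inconclusive = flat fit at 30 to 70% activation, or poor fit; inactive = the rest, including signal decreases.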 The set was probably picked from earlier hits. Only a sample is shown. Potency and affinity values are given separately.
Assay: blockers of NLG process in reporter cells – D54 ERlucT cells, luminescence, cherry-picks, dose response (AID 624491);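 also: signal gain reflects blocked N-linked glycosylation of a luciferase reporter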
Details: D54 ERlucT glycosylation luciferase reporter, 24 h, 100% = twice neutral-control luminescence; series mostly up to 19.5 µM; activation (NLG inhibition): at the top concentration

Activation (NLG inhibition), inactive:
COc1ccc(NC(=O)C2Cc3c(-c4ccc5c(c4)OCO5)ccnc3O2)cc1 (stereo not given) -4.2%
O=C(O)c1ccccc1OC(C(=O)Nc1cc(Cl)cc(Cl)c1)c1ccccc1 (stereo not given) 173%
CCOc1cc(S(=O)(=O)NCc2ccc(OC)cc2)c(OCC)cc1-n1cnnn1 74.3%
CCOc1ccc2c(c1)C(=NNC(=O)c1ccncc1)c1cc(OCC)ccc1-2 12.9%
O=C(Nc1cccc(C(F)(F)F)c1)c1sc(Cl)nc1C(F)(F)F 6.11%
Cc1cc(O)c(NC(=O)c2cc([N+](=O)[O-])ccc2Cl)cc1C 41.7%
O=C(Cc1cccs1)NCCS(=O)(=O)N1CCN(c2ccccc2F)CC1 31.5%
CCc1ccc(NC(=O)Cn2c(=O)n(CCC(=O)NC3CCN(Cc4ccccc4)CC3)c(=O)c3ccccc32)cc1 133%
CNC(=O)COC(=O)c1ccccc1C(=O)c1ccc(Cl)c([N+](=O)[O-])c1 11% [at 1.2 µM]
CCCn1c2ccccc2c2cnn(CC(=O)NC3CCCC(C)C3C)c(=O)c21 (stereo not given) 9.84% [at 5 µM]
COc1ccc(CN(C(=O)c2ccc(CN3CCOCC3)o2)C(C(=O)NCC2CCCO2)c2ccc(F)cc2)cc1 (stereo not given) 2.01%
Nc1c(C(=O)c2ccccc2)sc2nsc(SCCN3CCOCC3)c12 28.1%
O=C1OC(c2ccc(F)cc2)CC1CN1CCOCC1 (stereo not given) 13.6%
COC(=O)Nc1ccc(S(=O)(=O)N2CCCc3ccccc32)cc1 -4.31%
CCOc1ccc2[nH]c(=O)c(CN(Cc3ccc(F)cc3)C(=O)c3ccco3)cc2c1 31.5%
O=C(N/N=C/c1cccnc1)c1cc(-c2ccc(Br)cc2)nc2ccccc12 9.58%
Cc1cccc2[nH]c3c(N4CCC5(CC4)OCCO5)ncnc3c12 23.9%
CC1Nc2ncnc(N3CCc4ccccc4C3)c2N(Cc2ccc(Br)cc2)C1=O (stereo not given) 41.9%
COc1ccc(CN2C(=O)C(C)Nc3ncnc(N4CCc5ccccc5C4)c32)cc1 (stereo not given) 6.37%
COc1ccc(Cn2c(=O)c3[nH]cnc3n(-c3ccccc3C)c2=O)cc1 41.5%
O=C(Nc1ccccc1)N1CCC(c2nc(-c3ccc(S(=O)(=O)N4CCOCC4)cc3)no2)CC1 17.9%
COc1ccc(/C=C/C(=O)c2ccc3c4c(cccc24)CC3)cc1 41.7%
COc1cc(/C=C/C(=O)c2ccc(Cl)s2)cc(OC)c1O 11.1%
COc1cc(O)c(C(=O)/C=C/c2ccccc2)c(OC)c1 18.2%
COc1ccc(/C=C2\CN(Cc3ccccc3)C/C(=C\c3ccc(OC)cc3)C2=O)cc1 -8.86%
CN1C/C(=C\c2ccc(N3CCOCC3)cc2)C(=O)/C(=C/c2ccc(N3CCOCC3)cc2)C1 -8.7%
CCOc1ccc(/C=C/C(=O)c2ccccc2)cc1OC 28.2%
COc1ccc(C(=O)/C=C/c2ccc(OC3CSC3)cc2)cc1OC 55.4%
COc1ccc(C2=Nn3c(nnc3-c3ccc(OC)cc3)SC2)cc1 7.21%
COc1ccc(OC)c(-c2nnc3n2N=C(c2ccc(OC)c(OC4CCCC4)c2)CS3)c1 -3.46%
COc1ccc(C2=Nn3c(nnc3-c3ccco3)SC2)cc1 68.5%
COc1ccc2nc(-c3ccco3)c(-c3ccco3)nc2c1 2.38%
O=S1(=O)C=CC(Nc2cccc(Cl)c2)C1 (stereo not given) 19.2%
O=C(CSc1nc2nc(-c3cccs3)cc(C(F)(F)F)c2c(=O)[nH]1)C(F)(F)F 36.6%
Cc1ccc(C)n1-c1ccc(C(=O)/C=C/N(C)C)cc1 5.31%
Cc1ccc(-c2cc(NC(=O)CCl)n(-c3ccccc3)n2)cc1 -70.1%
CCOc1ccccc1NC(=O)Cn1nnc(C(=O)NCc2ccc3c(c2)OCO3)c1N 46.6%
COc1cc(Cl)c(C)cc1NC(=O)CN1CCN(C(=O)C2CC2)CC1 21.3%
COc1ccc(NC(=O)C2Cc3c(-c4cccc(C(C)=O)c4)ccnc3O2)cc1 (stereo not given) 16.6%
CCNC(=O)COc1ccc(/C=C2\COc3ccccc3C2=O)cc1OC 19.8% [at 5 µM]
CN(Cc1ccc(Cl)s1)C(=O)CCl -17.1%
CCN(CC(=O)NCc1ccc(F)cc1)C(=O)/C=C/c1ccc(OC)c(S(=O)(=O)NC(C)C)c1 40%
CN1C(=O)c2cccc3c(S(=O)(=O)Nc4ccccc4F)ccc1c23 52.8%
CCN(CC)CCCNC(=O)c1cc2c(=O)n(CC)c3ccccc3c2s1 21.5%
COc1cc(C2=NOC(C(=O)NCc3cccs3)C2)cc(OC)c1OC (stereo not given) 26.4%
CCOC(=O)Nc1c2ccccc2nc2ccccc12 62.4%
O=C(O)c1ccc(CN2C(=O)c3cccc4c([N+](=O)[O-])ccc(c34)C2=O)cc1 -46.8%
Cc1noc(C)c1COc1ccc(C(=O)NNC(=O)c2ccccc2)cc1 44.8%
CC[C@@]1(c2ccccc2OC)ON(c2ccccc2C(F)(F)F)C1=O 10.9%
COc1ccccc1C1=NOC(COc2ccc3c(C)cc(=O)oc3c2)C1 (stereo not given) 33.4%
COc1cccc(C(=O)Nc2ncc3c(n2)CC(c2ccc(OC)cc2OC)CC3=O)c1 (stereo not given) 37.5%
Cc1nc2c3cc(F)ccc3n(CCN3CCCCC3)c2s1 35.5%
NNC(=O)c1ccc2nc(-c3ccc(Br)cc3)cn2c1 610%
Cc1ccc(-c2cc(C(=O)N/N=C/c3c[nH]c4ccccc34)[nH]n2)cc1 30.9%
COc1ccc(CCn2c(=N)c(C(=O)NC3CCCC3)cc3c(=O)n4ccccc4nc32)cc1OC 55.9%
COc1cc2cc(C(c3nnnn3C(C)(C)C)N3CCc4ccccc4C3)c(=O)[nH]c2cc1OC (stereo not given) 18%
Cc1cccc(N2CCN(C(=O)c3ccc(Cl)c(S(=O)(=O)NCc4ccco4)c3)CC2)c1C 29.6%
C=CCN(CC=C)C(=O)CN1C(=O)NC(C)(c2ccc3cc(OC)ccc3c2)C1=O (stereo not given) 3.96% [at 5 µM]
NC(=O)/C=C\C(=O)Nc1cccc(C(F)(F)F)c1 -15.6%
O=S(=O)(Nc1cccc2cccnc12)c1ccc(S(=O)(=O)N2CCCC2)cc1 -10.1%
Cc1cc(NC(=O)CSc2nc(C3CC3)nc3sc(C)c(C)c23)no1 17.8%
CCN(CC)C(=O)CSc1nc2c(sc(=S)n2-c2ccccc2)c(=O)n1Cc1ccco1 10.5%
COc1ccc(N(CC(=O)Nc2cc(Cl)ccc2OC)S(=O)(=O)c2c(C)noc2C)cc1 15.9%
Cc1cc(Br)ccc1NC(=O)CCCOc1cc(=O)n(C)c2ccccc12 30.6%
N#Cc1c(NC(=O)c2cnccn2)sc2c1CCCC2 6.08%

Reference: PubChem BioAssay AID624491 (Broad Institute, 2012)
